Measurements published in article PMC4336329 (PLoS ONE, 2015).
Among all 310,000 compounds or so, about 14,000 (4.5%) showed an effect of 50% or more. The effect is printed as a negative number. What follows is part of a selection rich in strong results, with near analogues and random picks from the rest.

Target: human ether-à-go-go-related gene (hERG) potassium channel (human, UniProt Q12809)
Experiment: primary screen, population patch clamp on CHO cells stably expressing hERG; higher = less effect of the substance
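Note: peak tail current of the secondary pulse compared with the same well before compound.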

human ether-à-go-go-related gene (hERG) potassium channel, sequence (Q12809 whole entry, looked up): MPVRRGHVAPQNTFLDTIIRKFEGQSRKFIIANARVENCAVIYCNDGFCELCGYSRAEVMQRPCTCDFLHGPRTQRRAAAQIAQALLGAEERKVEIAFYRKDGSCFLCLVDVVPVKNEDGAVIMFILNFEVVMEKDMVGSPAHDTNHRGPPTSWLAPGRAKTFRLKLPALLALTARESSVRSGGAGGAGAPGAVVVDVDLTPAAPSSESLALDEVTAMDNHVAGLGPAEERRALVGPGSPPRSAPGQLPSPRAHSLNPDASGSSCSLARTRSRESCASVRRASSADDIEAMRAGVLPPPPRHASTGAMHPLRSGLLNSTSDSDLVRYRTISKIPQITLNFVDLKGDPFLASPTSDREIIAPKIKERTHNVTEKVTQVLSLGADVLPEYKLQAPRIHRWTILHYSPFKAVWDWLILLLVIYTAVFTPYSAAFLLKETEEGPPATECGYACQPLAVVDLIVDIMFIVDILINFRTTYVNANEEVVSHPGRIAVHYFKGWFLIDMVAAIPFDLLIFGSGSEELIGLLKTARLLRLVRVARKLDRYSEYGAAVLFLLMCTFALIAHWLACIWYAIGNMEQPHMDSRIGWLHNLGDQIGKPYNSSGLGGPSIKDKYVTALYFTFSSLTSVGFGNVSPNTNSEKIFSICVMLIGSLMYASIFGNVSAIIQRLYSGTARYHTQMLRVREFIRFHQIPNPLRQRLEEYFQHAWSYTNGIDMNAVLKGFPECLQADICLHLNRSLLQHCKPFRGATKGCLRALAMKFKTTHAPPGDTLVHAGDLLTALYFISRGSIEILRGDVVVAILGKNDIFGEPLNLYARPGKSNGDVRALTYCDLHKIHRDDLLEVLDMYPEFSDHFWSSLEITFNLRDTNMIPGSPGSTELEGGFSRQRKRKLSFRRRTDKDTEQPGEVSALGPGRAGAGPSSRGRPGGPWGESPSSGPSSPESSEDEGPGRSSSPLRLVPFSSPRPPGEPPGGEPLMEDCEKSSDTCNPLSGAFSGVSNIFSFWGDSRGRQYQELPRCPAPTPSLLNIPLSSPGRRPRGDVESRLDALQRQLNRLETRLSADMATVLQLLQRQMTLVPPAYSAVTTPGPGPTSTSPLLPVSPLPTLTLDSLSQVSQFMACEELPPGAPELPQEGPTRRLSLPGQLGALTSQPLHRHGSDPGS

In order of rising “hERG current change (%, negative = inhibition) at 10uM” value:
1. CN1CCN(c2ccccc2NC(=O)c2ccc([N+](=O)[O-])o2)CC1  -69.6%
2. CCC(=O)N1CCN(c2ccccc2NC(=O)c2ccc([N+](=O)[O-])o2)CC1  -69%
3. CN1CCN(c2ccccc2NC(=O)c2ccc(-c3ccccc3[N+](=O)[O-])o2)CC1  -67.9%
4. CC(C)C(=O)N1CCN(c2ccccc2NC(=O)c2cc([N+](=O)[O-])ccc2N2CCOCC2)CC1  -67.2%
5. CC(=O)c1ccc(N2CCN(C(=O)c3nn(C)c4c3CS(=O)(=O)c3ccccc3-4)CC2)cc1  -64.5%
6. CC(C)C(=O)N1CCN(c2ccccc2NC(=O)c2ccc([N+](=O)[O-])o2)CC1  -63%
7. CN(Cc1ccc(-n2cccn2)cc1)Cc1nc(-c2cnccn2)no1  -58.2%
8. Cc1cccc(NC(=O)c2ccc(-c3ccccc3[N+](=O)[O-])o2)c1  -55.2%
9. Cn1nc(C(=O)N2CCN(c3ccc(F)cc3)CC2)c2c1-c1ccccc1S(=O)(=O)C2  -54.3%
10. Cn1nc(C(=O)N2CCN(c3cccc(Cl)c3)CC2)c2c1-c1ccccc1S(=O)(=O)C2  -53.4%
11. Cn1nc(C(=O)N2CCN(c3ccc(Cl)cc3)CC2)c2c1-c1ccccc1S(=O)(=O)C2  -51.2%
12. COc1cccc(NC(=O)c2ccc(-c3ccccc3[N+](=O)[O-])o2)c1  -46.1%
13. Cn1nc(C(=O)N2CCN(c3ccccc3)CC2)c2c1-c1ccccc1S(=O)(=O)C2  -40.9%
14. Cc1cccc(N2CCN(C(=O)c3nn(C)c4c3CS(=O)(=O)c3ccccc3-4)CC2)c1C  -33.4%
15. CN(C)S(=O)(=O)c1ccc(NC(=O)CN2CCC(Cc3ccccc3)CC2)cc1  -32.8%
16. Cn1nc(C(=O)N2CCN(c3ccc([N+](=O)[O-])cc3)CC2)c2c1-c1ccccc1S(=O)(=O)C2  -31.4%
17. CS(=O)(=O)N1CCN(c2ccccc2NC(=O)c2ccc([N+](=O)[O-])o2)CC1  -25.2%
18. N#CCCN(C(=O)COC(=O)CNC(=O)C12CC3CC(CC(C3)C1)C2)c1ccccc1  -23.5%
19. CSc1nnc(C)c(=O)n1COC(=O)c1ccc(S(=O)(=O)N2CCCC2)cc1  -22.8%
20. Cn1nc(C(=O)N2CCN(c3ccccc3F)CC2)c2c1-c1ccccc1S(=O)(=O)C2  -21.2%
21. CCC(=O)N1CCN(c2ccc(Cl)cc2NC(=O)c2ccc([N+](=O)[O-])o2)CC1  -21%
22. O=C(Nc1ccccc1N1CCOCC1)c1ccc([N+](=O)[O-])o1  -17.9%
23. CC(=O)c1cccc(NC(=O)c2ccc(-c3ccccc3[N+](=O)[O-])o2)c1  -17.4%
24. CCc1ccccc1NC(=O)c1cc([N+](=O)[O-])ccc1N1CCOCC1  -16.5%
25. O=C(CCS(=O)(=O)c1cccc2nonc12)NCCc1ccccc1Cl  -7.38%
26. COc1ccc(CNC(=S)N/N=C(/C)c2ccccc2)cc1  -6.47%
27. Cc1ccc(N(C(=O)c2csnn2)C(C(=O)NC2CCCCC2)c2cccnc2)c(C)c1 (centres unmarked)  -5.38%
28. CN1CCN(c2ccccc2NC(=O)c2ccc(-c3ccc(Cl)cc3Cl)o2)CC1  -3.82%
29. Cc1ccc(N2CCN(C(=O)c3nn(C)c4c3CS(=O)(=O)c3ccccc3-4)CC2)c(C)c1  -3%
30. CC1CCN(c2ccccc2NC(=O)c2cc([N+](=O)[O-])ccc2N2CCOCC2)CC1  -2.63%
31. O=C(/C=C/c1ccc(Cl)c(Cl)c1)N1CCOCC1  -1.3%
32. CN1CCN(C(=O)C(C(=O)c2ccc(F)cc2)n2ccccc2=O)CC1 (centres unmarked)  -1.24%
33. Cc1ccc(C2NC(=S)NC3=C2N2CCC3CC2)cc1 (centres unmarked)  1.2%
34. COc1ccccc1N1CCN(C(=O)c2nn(C)c3c2CS(=O)(=O)c2ccccc2-3)CC1  2.07%
35. CCn1c(CNC(=O)c2cccnc2)cc2ccccc21  2.41%
36. COc1cc(C)ccc1OCCCCOc1ccccc1C(C)=O  3.3%
37. O=C(Nc1ccccc1N1CCCC1)c1ccc([N+](=O)[O-])o1  5.51%
38. CC(C)NC(=O)CN1C(=O)NC(CCc2ccccc2)C1=O (centres unmarked)  5.75%
39. CCOC(=O)c1sc(NC(=O)CSc2nc(C)cc(C)c2C#N)c(C#N)c1C  8.19%
40. COc1ccc(OC)c(NC(=S)NCc2cccnc2)c1  8.59%
41. CC12CCC(C(=O)NCCc3ccccc3)(OC1=O)C2(C)C (centres unmarked)  9.83%
42. COC(=O)C1CC(O)CN1C(=O)c1ccco1 (centres unmarked)  10.6%
43. Cc1cc(C)n(-c2cccc(CN(C)Cc3nc(-c4cnccn4)no3)c2)n1  10.8%
44. Cc1ccccc1NC(=O)c1ccc([N+](=O)[O-])o1  11.5%
45. O=C(O)Cc1ccc(C(=O)c2cccs2)s1  11.8%
46. CCN1CCN(C(=O)c2nn(C)c3c2CS(=O)(=O)c2ccccc2-3)CC1  12%
47. O=C(CNC(=O)c1cccs1)c1ccc(Br)cc1  12.2%
48. Cc1ccc(C)c(N2CCN(S(=O)(=O)c3ccc4c(c3)NC(=O)CO4)CC2)c1  12.7%
49. CN(Cc1ccc(F)cc1)Cc1nc(-c2cnccn2)no1  13.7%
50. Cn1nc(C(=O)N2CCCCC2)c2c1-c1ccccc1S(=O)(=O)C2  14.7%
51. CC1CCN(c2ccccc2NC(=O)c2ccc([N+](=O)[O-])o2)CC1  25%
52. COc1ccccc1NC(=O)c1ccc(-c2ccccc2[N+](=O)[O-])o1  26.7%
53. O=C(O)c1cccc(Cn2c(Cl)c(/C=N/NC(=O)c3ccco3)sc2=O)c1  38.3%
